# Records with an inconclusive call do not appear. Activity calls are given as the source filed them. The call rests on the fitted dose curve; in most records, active means well fitted cell-killing curve with a large enough effect; inconclusive means small, poorly fitted or top-dose-only effect, or effect the other way; inactive means no such curve, though single readings can be large or run the other way.
# Assay: Quantitative High-Throughput drug screen in 47 multiple myeloma cell lines against the NCATS MIPE library collection: MM1S_ATCC cell viability assay (AID 1918980); further: nearly all actives have a fitted effect of over 45% in size
# Conditions: MM1S myeloma viability, CellTiter-Glo ATP luminescence, 48 h; series mostly up to 45.8 µM
# Procedure, shortened: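 MIPE 4.0 approved/investigational drugs; 500 cells/well; 48 h 37 °C humidified 5% CO2; CTG luminescence readout; DMSO = 100%, media = 0% viability.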
# Potency means the concentration at half of the fitted maximal effect.
row,Structure (SMILES),Potency
1,C[C@H]([C@H](O)CCC(C)(C)O)[C@H]1CC[C@@]2(O)C3=CC(=O)[C@@H]4C[C@@H](O)[C@@H](O)C[C@]4(C)[C@@H]3CC[C@]12C,inactive
2,C1=C2CCCN[C@H]2[C@@H]2C[C@H]1[C@@H]1CCCCN1C2,inactive
3,CC(=Cc1csc(C)n1)[C@@H]1C[C@H]2O[C@@H]2CCC[C@H](C)[C@@H](O)[C@@H](C)C(=O)C(C)(C)[C@@H](O)CC(=O)O1,inactive
4,Clc1ccccc1C(c1ccccc1)(c1ccccc1)n1cccn1,469 nM (active)
5,C[C@@H]1CC[C@H]2[C@@H](C)C(=O)O[C@@H]3O[C@@]4(C)CC[C@H]1[C@]32OO4,296 nM (active)
6,CO[C@H]1CCC(O[C@H]2C[C@H]([C@]3(C)CC[C@]4(C[C@H](O)[C@@H](C)[C@@H]([C@@H](C)C=C(C)C(=O)[C@H](C)C[C@H](C)C(=O)O)O4)O3)O[C@]3(O[C@@H]([C@H]4O[C@@](O)(CO)[C@H](C)C[C@H]4C)C[C@H]3C)[C@H]2C)O[C@H]1C (stereo partly drawn),296 nM (active)
7,COC1=CC(C)=C[C@@H](C)[C@@H](O)[C@@H](C)CC(C)=CC=C[C@H](OC)[C@H]([C@@H](C)[C@@H](O)[C@H](C)[C@@]2(O)C[C@@H](O)[C@H](C)[C@@H](C(C)C)O2)OC1=O,1480 nM (active)
8,O=c1[nH]c2ccc(Cl)cc2c(N[C@@H]2CN3CCC2CC3)c1-c1nc2ccccc2[nH]1,74.3 nM (active)
9,CC(C)(C)[C@]1(O)C[C@@H]2OC(=O)C[C@@]23C(=O)O[C@@H]2OC(=O)[C@H](O)C213 (stereo partly drawn),inactive
10,COc1ccc(N(C(=O)Oc2c(C)cccc2C)c2ccnc(Nc3ccc(N4CCN(C)CC4)cc3)n2)c(OC)c1,4690 nM (active)
11,C[C@@H]1[C@H](O)[C@@H](C)C=CC=CCCC=CC=CC=CC=C[C@H](O[C@H]2O[C@@H](C)[C@H](O)[C@@H](N)[C@@H]2O)CC2O[C@](O)(C[C@@H](O)[C@H](O)CC[C@@H](O)C[C@@H](O)C[C@@H](O)CC(=O)O[C@H]1C)C[C@H](O)[C@H]2C(=O)O,inactive
12,C[C@]12COC(=O)C[C@@H]1CC[C@@H]1[C@H]2CC[C@@]2(C)[C@H]1CC[C@]2(C)O,inactive
13,C=C[C@@H]1CN2CCC1C[C@@H]2[C@@H](O)c1ccnc2ccccc12 (stereo partly drawn),13200 nM (active)
14,C[C@H]1CCCC=CC2C[C@H](O)C[C@@H]2[C@H](O)C=CC(=O)O1 (stereo partly drawn),inactive
15,CC1=C(O)C(=O)C=C2C1=CC=C1[C@@]2(C)CC[C@@]2(C)[C@@H]3C[C@](C)(C(=O)O)CC[C@]3(C)CC[C@]12C,662 nM (active)
16,CCN1CCN(C(=O)Cc2ccc(Nc3ncc(F)c(Nc4ccc(C(=O)Nc5ccccc5Cl)cc4)n3)cc2)CC1,5900 nM (active)
17,O=S(=O)(F)Cc1ccccc1,41.8 nM (active)
18,CC(C)[C@]12O[C@@H]1[C@@H]1O[C@]13[C@]1(O[C@H]1C[C@@H]1C4=C(CC[C@@]13C)C(=O)OC4)[C@H]2O,inactive
19,O=c1[nH]c2ccccc2n1C1CCN(Cc2ccc(-c3[nH]c4cc5ncnc5cc4nc3-c3ccccc3)cc2)CC1,18700 nM (active)

row,Structure (SMILES),Potency
1,CCCC[N+]1(C)[C@H]2CC(OC(=O)[C@H](CO)c3ccccc3)C[C@H]1[C@H]1O[C@H]12 (stereo partly drawn),inactive
2,O=C(Nc1ccncc1)C(=O)c1cn(Cc2ccc(Cl)cc2)c2ccccc12,264 nM (active)
3,CSCC[C@@H](NC(=O)[C@@H](Cc1ccccc1)NC(=O)CNC(=O)CNC(=O)[C@@H](N)Cc1ccc(O)cc1)C(=O)O,inactive
4,COCC1(CO)C(=O)C2CCN1CC2 (stereo not drawn),264 nM (active)
5,c1ccc2c(CN3CCNCC3)cccc2c1,inactive
6,C=C[C@@H]1CN2CCC1C[C@H]2[C@H](O)c1ccnc2ccccc12 (stereo partly drawn),18700 nM (active)
7,CCc1c(C(=O)C(N)=O)c2c(OCC(=O)O)cccc2n1Cc1ccccc1,inactive
8,C=CCON=C(C[C@H]1O[C@@H]2O[C@]3(C)CC[C@@H]4[C@H](C)CC[C@@H]([C@H]1C)[C@@]24OO3)[C@H]1O[C@@H]2O[C@]3(C)CC[C@H]4[C@H](C)CC[C@@H]([C@@H]1C)[C@@]24OO3,526 nM (active)
9,COc1ccc2c(c[n+](C)c3c4cc5c(cc4ccc23)OCO5)c1OC,4690 nM (active)
10,COc1cccc2c1[C@]13CCN(CC4CC4)[C@H](C2)[C@]1(OC)CCC(=O)C3,inactive
11,Cc1[nH]nc2ccc(-c3cncc(OC[C@@H](N)Cc4c[nH]c5ccccc45)c3)cc12,833 nM (active)
12,CC(C)(O)C=CC(=O)[C@](C)(O)[C@H]1[C@H](O)C[C@]2(C)[C@@H]3CC=C4[C@@H](C=C(O)C(=O)C4(C)C)[C@]3(C)C(=O)C[C@@]12C,41.8 nM (active)
13,CC[C@@H]1[C@@H](C)O[C@@](O)([C@@H](C)[C@H](O)[C@H](C)[C@H]2OC(=O)C=CC=C[C@@H](C)[C@@H]([C@@H](C)[C@@H](O)[C@H](C)[C@@]3(O)C[C@H](O[C@H]4C[C@H](O)[C@H](O)[C@H](C)O4)[C@H](CC)[C@@H](C)O3)OC(=O)C=CC=C[C@@H]2C)C[C@H]1O[C@H]1C[C@H](O)[C@H](O)[C@H](C)O1,469 nM (active)
14,CC[C@@]1(O)C(=O)OCc2c1cc1n(c2=O)Cc2cc3ccccc3nc2-1,23.5 nM (active)
15,CCOC(=O)Nc1ccc(NCc2ccc(F)cc2)cc1N,18700 nM (active)
16,CN1CCN(c2ccc([N+](=O)[O-])c3no[n+]([O-])c23)CC1,23500 nM (active)
17,CCNC(=O)C[C@@H]1N=C(c2ccc(Cl)cc2)c2cc(OC)ccc2-n2c(C)nnc21,1050 nM (active)
18,C[C@@H]1O[C@@H](O[C@@H]2C=C3CC[C@@H]4[C@@H](CC[C@]5(C)[C@H](c6ccc(=O)oc6)CC[C@@]45O)[C@@]3(C)CC2)[C@H](O)[C@H](O)[C@H]1O,29.6 nM (active)
19,CC=C(C)C(=O)O[C@H]1C(C)=C2[C@@H]3OC(=O)[C@@](C)(O)[C@@]3(O)[C@@H](OC(=O)CCC)C[C@](C)(OC(C)=O)[C@@H]2[C@@H]1OC(=O)CCCCCCC,18.7 nM (active)
